Data reported in PubChem BioAssay (NCI).
About 79,000 compounds went through this panel and 15% of them were active in at least one assay; those are over-represented in the sample as a whole. Unmarked numbers belong to inactive results. The source made the active and inactive calls. No stated cut-off is given here; in the data, active means growth inhibition above about 70%; inactive means the rest.

Key:
[1] = NCI Yeast Anticancer Drug Screen. Data for the rad50 strain (AID 155);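 further: 0% = growth of vehicle-only cultures of the same strain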; conditions: S. cerevisiae rad50 strain growth inhibition; at 50.0 µM; hits give high values
In short: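 Compounds were tested on a yeast strain with an engineered DNA damage repair alteration; the reported value is growth inhibition normalised to vehicle treatment.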

[2] = NCI Yeast Anticancer Drug Screen. Data for the mec2-1 strain (AID 157); conditions: S. cerevisiae mec2-1 strain, at 50.0 µM, hits give high values
In short: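 Vehicle-treated cultures served as reference for growth inhibition of compound-exposed mec2-1 yeast.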

[3] = NCI Yeast Anticancer Drug Screen. Data for the sgs1 mgt1 strain (AID 161);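 further: 0% = growth of cultures given vehicle only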; conditions: S. cerevisiae sgs1 mgt1 strain, at 50.0 µM, hits give high values
In short: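 Inhibition of yeast growth, normalised to vehicle-treated controls, is reported for a strain bearing genetic alterations in DNA damage repair.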

[4] = NCI Yeast Anticancer Drug Screen. Data for the bub3 strain (AID 167); conditions: S. cerevisiae bub3 mutant strain, at 50.0 µM, hits give high values
In short: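 Growth of a checkpoint-deficient yeast mutant is measured after compound exposure. Values represent inhibition relative to vehicle.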

[5] = NCI Yeast Anticancer Drug Screen. Data for the mlh1 rad18 strain (AID 175); conditions: S. cerevisiae mlh1 rad18 strain growth inhibition; at 50.0 µM; hits give high values
In short: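 Vehicle-treated cultures served as the reference for growth inhibition in a yeast strain carrying DNA damage repair alterations exposed to each compound.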

[6] = NCI Yeast Anticancer Drug Screen. Data for the cln2 rad14 strain (AID 165);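 further: 0% = growth equal to vehicle treated cultures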; conditions: S. cerevisiae cln2 rad14 strain, at 50.0 µM, hits give high values
In short: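 Each compound was tested on cln2 rad14 yeast. Inhibition of growth was calculated against vehicle-exposed controls.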

| SMILES | growth inhibition [1] | growth inhibition [2] | growth inhibition [3] | growth inhibition [4] | growth inhibition [5] | growth inhibition [6] |
| --- | --- | --- | --- | --- | --- | --- |
| C/C(C=C(C#N)C#N)=C\c1ccc(F)cc1 | 14.9% | 28.1% | -2.1% | -7.3% | 21.4% |  |
| OC1(c2ccccc2)C=C(c2ccccc2)C=C(c2ccccc2)O1 (centres undefined) | -5.95% | 10.7% | -1.05% | 8.05% | -2.55% |  |
| CC(=O)OCC(C)(C)C(OC(C)=O)C(C)C (centres undefined) | 16.1% | 0.75% | 13.8% | -0.5% | 11.2% |  |
| C[C@@]12CCC3C1C=C1C(=O)c4cc(O)ccc4C(=O)[C@]1(O2)[C@@]3(C)C=O | -10.7% | 2% | 78.8% (active) | 76.3% (active) | 89.7% (active) |  |
| O=[N+]([O-])c1ccc(-c2ccccc2-c2ccccc2)cc1 | 3.9% | -2.8% | 8.25% | 3.5% | -22.9% |  |
| C/C(=N\NC(N)=O)c1ccc(Cl)c(-n2cccc2)c1 | 12.3% | 3.65% | 32.7% | 32.1% | 31.2% |  |
| CCC(=O)C(=O)c1ccccc1 | -12.9% | -6.5% | -0.4% | -1.05% | 3.2% |  |
| C1=CC(c2ccccc2)C(c2ccccc2)C(c2ccccc2)=C1 (centres undefined) | -16.6% | 2.05% | 8.8% | -4.95% | -22.6% |  |
| CCCCC(C)C(C)O (centres undefined) | -28.5% | -62.1% | -24.6% | -33.9% | -0.8% |  |
| CCOC(=O)Nc1c2ccccc2c(NC(=O)OCC)c2cc(Cl)ccc12 | 4.2% | -1.75% | 3.75% | 2.85% | 19.8% |  |
| COC(=O)c1ccccc1N=NNc1ccc2c(=O)c3ccccc3[nH]c2c1 | 23.8% | 1.7% | 22.1% | 11.6% | 66% |  |
| Cc1ccc(SCC(=O)O)c(C)c1 | 27.1% | 17.9% | 18.1% | 7.65% | -13.5% |  |
| O=C1C2C3C=CC(CC3)C2C(=O)C2C3C=CC(C3)C12 (centres undefined) | 1.15% | 24.1% | 26.9% | -1.45% | 32.3% |  |
| CC(C)[C@@H]1CC[C@@H](C)C[C@H]1OC(=O)c1c2n(c3ccccc13)C[C@H]1OC(C)(C)O[C@@H]21 | 5.15% | -6.65% | 7.4% | 15.2% | -46.2% |  |
| O=C1OC(c2ccccc2)=N/C1=C\c1ccc(F)cc1 | -10.4% | -17.5% | -1.75% | -19.3% | -3.75% |  |
| COC(=O)C1(CC(=O)Cc2ccccc2)NC(=S)NC(=O)C1C#N (centres undefined) | 8.45% | -7.7% | -12.2% | -29.1% | 4.8% |  |
| O=[N+]([O-])c1ccc(N=CC2CCC=CO2)cc1 (centres undefined) | -4.3% | 17.8% | -10.2% | -9.4% | -14.9% |  |
| O=C/C=C/N=c1ccn(O)cc1 | 8.65% | 3.45% | 3.05% | 4.25% | 2.1% |  |
| Cc1cc([O-])c([I+]c2ccccc2)c(=O)[nH]1 | 93.3% (active) | 66.8% | 97.8% (active) | 95.5% (active) | 90.2% (active) |  |
| N#CC(OC(=O)c1ccccc1)C(OC(=O)c1ccccc1)C(COC(=O)c1ccccc1)OC(=O)c1ccccc1 (centres undefined) | -38.9% | 6.3% | 9.95% |  | 26.6% | 20.5% |
| COc1cc(NCCC2CCCCN2C)c2ncccc2c1 (centres undefined) | -3.9% | -22.4% | 8.55% | 13.6% | 22.1% |  |
| Brc1cccc(C2SCc3nc4ccccc4n32)c1 (centres undefined) | 33% | 16.9% | 37.2% | 19.2% | 21.4% |  |
| CCOP(=O)(OCC)C(Cc1cn(S(=O)(=O)c2ccc(C)cc2)cn1)C(=O)O (centres undefined) | -14.2% | 12.5% | 5.9% | 21.4% | -17.4% |  |

| SMILES | growth inhibition [1] | growth inhibition [2] | growth inhibition [3] | growth inhibition [4] | growth inhibition [5] | growth inhibition [6] |
| --- | --- | --- | --- | --- | --- | --- |
| Cc1cc2c(cc1C)NC1C(=O)C(c3ccccc3Cl)OC1=N2 (centres undefined) | -1.2% | -10.4% | -2.4% | 0.55% | 3.15% |  |
| O=C(O)c1c[nH]c(=O)[nH]c1=O.[Cu+2] | -23.9% | -13% | -12.4% | -40.8% | -21.2% |  |
| COC1(OC)C(c2ccc([N+](=O)[O-])cc2)C([N+](=O)[O-])C1(OC)OC (centres undefined) | -14.1% | -16.1% | -32% | -8.4% | -17.6% |  |
| CCCCCCCC/C=C\CCCCCCCCOC(=O)CC(O)C(=O)OCCCCCCCC/C=C\CCCCCCCC (centres undefined) | -22.6% | -4.05% | -7.5% | -9.8% | -17.2% |  |
| C=CCNC(=S)Nc1cccc(OC(=O)Nc2ccc(Cl)c(Cl)c2)c1 | -16.4% | -11.2% | -18.4% | 1% | -12.4% |  |
| O=C(O)C(NCCCNC(C(=O)O)c1ccccc1)c1ccccc1 (centres undefined) | 22.4% | 14.2% | 22.6% | 21.7% | 19.1% |  |
| COC1(c2ccccc2)OC(=O)C(C)(C)c2ccccc21 (centres undefined) | -5.1% | 7.65% | 14.2% | 13.9% | 3.55% |  |
| O=C(c1ccc(Cl)cc1)C(Br)C(C[N+](=O)[O-])c1ccccc1 (centres undefined) | 99.3% (active) | 99% (active) | 99.5% (active) | 99.1% (active) | 99.2% (active) |  |
| C=CCCCCCCCC(O)C1C[C@H](O)C(CCCCC)O1 (some centres undefined) | -0.8% | -16.9% | 9.25% | -17.2% | -5% |  |
| Cc1cc(C(=O)O)c2c([nH]1)c(C)cc1nc3ccccc3c12 | 12.6% | 5.65% | -10% | 4.95% | -19.2% |  |
| COc1ccccc1NCC(=O)Nn1c(C)nc2ccc(S(=O)(=O)Nc3ccccc3OC)cc2c1=O | 2.85% | -18.9% | 20.9% | 1.55% | 0.1% |  |
| CCc1n[nH]c(=O)n1/N=C/c1ccc(C)cc1 | -0.2% | -3.3% |  | 3.8% |  | -0.3% |
| COc1ccc(C(C)=C(C#N)C#N)cc1 | 18.9% | 2.7% |  | 20.4% | 13.1% | 16.1% |
| CCN(Cc1cc(Nc2ccnc3cc(Cl)ccc23)ccc1O)C(=O)N1CCN(C)CC1 | 10.7% | 6.1% |  | -7.55% | 11.1% | 15.8% |
| O=C(C[n+]1ccccc1Cl)c1ccc(I)cc1 | 18.2% | 24.8% |  | 19.9% | 56.8% | 9.05% |
| Cc1ccc(N2CCN(C(=O)c3ccccc3)CC2)cc1 | -16.9% | 1.55% |  | 16.5% | -9.35% | -13.6% |
| O=[N+]([O-])c1ccc(-c2csc(NCC3CCCO3)n2)cc1 (centres undefined) | 24.3% | -10.6% |  | 21.6% | 17.9% | 21.1% |
| CC(=O)/C(C(=N)C(=O)c1ccccc1)=C(\C)O | -12.1% | 22.5% |  | 4.3% | 0.25% | -16.6% |
| CC(CC(=O)O)C1(C)C2CCCCC2C2CCCCC21 (centres undefined) | -6.2% | -9.6% |  | -4.15% | -2.8% | -13.3% |
| O=C1CC2(CCCc3sccc32)C(=O)N1 (centres undefined) | -11.2% | -1.65% |  | -5.6% | -14.1% | -21.1% |
| CC(=O)c1c(C)c(C)c(=O)n(C/C=C(\C)CCC=C(C)C)c1O | 98% (active) | 99% (active) |  | 98.3% (active) | 98.1% (active) | 97.4% (active) |
| O=C(NC(CS)C(=O)O)c1cnc2ccccc2n1 (centres undefined) | -4.8% | -12.9% |  | 18.6% | 0.3% | -9.9% |
| Cc1ccc(S(=O)(=O)c2c(N)c3nccn3c3nc4ccccc4nc23)cc1 | -52.2% | -68.2% |  | -62.1% | -88.8% | -38.8% |
